Source: PubChem BioAssay
Sampled rows, rich in hits. Any-hit rate of the full collection: about 8%.
ELG1 DNA repair: blocks ELG1-dependent DNA repair in HEK293T cells; HEK293T ELG1-luciferase reporter, luminescence, 16 h; DNA damage induced by 5-fluorouridine; Potency, µM (titrated, usually from 46.1 µM), without a hit: at the top dose activity change, negative = inhibition, hits mostly inhibitors; 330,000 compounds, 2.3% hits; further: potency means the concentration at half of the fitted maximal effect; nearly all actives have a fitted effect of over 55% in size
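In this reporter screen, reduction of luminescence relative to DMSO vehicle indicated activity. Compounds and 5-fluorouridine were added together to 2,000 cells per well, incubated for 16 hr at 37 °C, then developed with ONE-Glo.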
Gal4-VP16 FLuc: counter-screen for ROR gamma inhibitors: Gal4-VP16 reporter; Drosophila S2 Gal4-VP16 UAS-luciferase, luminescence, 20 h; Potency, µM (highest dose often 53.6 µM), for inactives: at the top dose activity, negative = inhibition, actives largely listed as inhibitors; 310,000 compounds, 3.5% hits; AID 2546;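 further: Gal4-VP16 expression switched on by copper sulfate through the metallothionein promoter; potency means the concentration at half of the fitted maximal effect; nearly all actives have a fitted effect of over 50% in size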
TSHR antag: antagonists of human thyroid stimulating hormone receptor; activity change, negative = inhibition, % at 11.5 µM; 330,000 compounds, 0.2% hits; TSHR-expressing cells, TSH-stimulated cAMP HTRF, 2 h; hits give low values;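 active means activity change below a set negative limit, meaning inhibition stronger than a set level, cut at about -70% in these data; inconclusive means activity change between two set negative limits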
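Freshly harvested TSHR cells receive pin-tooled compound, then EC80 TSH at 4nM final. After 2 hours at 37 deg C, antibody in lysis buffer and cAMP-d2 are added; 30 minutes at ambient temperature precede the HTRF read.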
RORgamma inh: blocks mouse ROR gamma transcriptional activity | P51450 | Drosophila S2 Gal4-RORgamma UAS-luciferase reporter, 20 h | Potency, µM (titrated, usually from 53.6 µM), inactives show top-dose activity change, negative = inhibition, most hits filed as inhibitors | 310,000 compounds, 5.4% hits | AID 2551; further: potency means the concentration at half of the fitted maximal effect; nearly all actives have a fitted effect of over 60% in size
Target sequence (P51450 whole entry, looked up, the tested form may be a part): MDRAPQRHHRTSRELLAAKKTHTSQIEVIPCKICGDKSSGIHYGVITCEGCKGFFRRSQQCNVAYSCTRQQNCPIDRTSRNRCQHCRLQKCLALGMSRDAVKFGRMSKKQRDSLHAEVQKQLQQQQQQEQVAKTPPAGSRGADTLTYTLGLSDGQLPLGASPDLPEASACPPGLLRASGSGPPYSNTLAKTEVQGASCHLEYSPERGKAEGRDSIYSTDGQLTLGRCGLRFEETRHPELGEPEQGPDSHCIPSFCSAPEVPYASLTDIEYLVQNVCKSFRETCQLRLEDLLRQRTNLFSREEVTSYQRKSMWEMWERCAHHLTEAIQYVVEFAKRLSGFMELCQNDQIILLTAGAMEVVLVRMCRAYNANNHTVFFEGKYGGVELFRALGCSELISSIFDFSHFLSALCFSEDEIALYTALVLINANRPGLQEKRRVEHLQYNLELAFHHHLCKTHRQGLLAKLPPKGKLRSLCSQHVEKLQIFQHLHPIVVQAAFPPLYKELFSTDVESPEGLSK
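Luciferase reporter read in Schneider cells carrying Gal4-RORγ (mouse) and UAS-Photinus luciferase; cells given compound 1 h before 700 uM copper sulfate induction, then incubated 20 h at ambient temperature.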
Coupling enz: counter-screen for Giardia aldolase inhibitors: coupling enzyme system. AID 2472. 290,000 compounds, 0.67% hits. coupling enzyme system counterscreen, AmpLite Red fluorescence. activity change, negative = inhibition, % at 58.2 µM, hits read low; in the data active means activity change below about -30%
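Coupling enzymes only (glyceraldehyde-3-phosphate) + compound, at 57.5 uM final, 10 min RT; add substrate/coupling/AmpLite Red mix, 20 min RT; fluorescence ex 525/em 598 nm. Actives flag coupling-system interference.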
* = called active by the depositor; ? = inconclusive; nt = no result given; [ ] = another dose, or the depositor's remark. Unless noted, the call rests on the fitted dose curve; in most records, active means well fitted curve in the direction sought with a large enough effect; inconclusive means small, poorly fitted or top-dose-only effect, or another doubt; inactive means no such curve, though single readings can be large; an effect the other way counts as inactive or inconclusive. On the % scale 0 is the no-effect control and ±100 the full control effect.

SMILES | ELG1 DNA repair | Gal4-VP16 FLuc | TSHR antag | RORgamma inh | Coupling enz
COc1ccc(NC(=O)COC(=O)c2cc(C)oc2C)c([N+](=O)[O-])c1 | 16% | nt | 0 | nt | nt
O=C(NC(=S)Nc1ccc(CN2CCOCC2)cc1)c1ccc([N+](=O)[O-])cc1 | ? | 10µM* | 7 | 14µM* | 0
CC1CC(C)CN(C(=O)c2ccc(-c3ccc([N+](=O)[O-])cc3)o2)C1 (stereo unspecified) | ? | nt | -9 | nt | nt
CCOc1ccc(NC(=O)COc2ccc(C(=O)NCCc3ccccc3)cc2)cc1 | ? | -9% | 5 | -23% | 7
CC1=NNC(=O)/C1=C\c1cn(-c2ccccc2)nc1-c1cccs1 | ? | 4.5µM* | -5 | ? | 5
Nc1cc2ccncc2c2ccccc12 | 1.8µM* | -23% | -6 | -42% | -21
Cc1noc(C)c1CSc1nc2ccccc2c(=O)n1-c1ccc(Cl)cc1 | ? | 5% | 4 | 11µM* | 6
CCC(C)(C)C1CCC2(CC1)NC(=O)N(CC(=O)N(C)Cc1ccc3c(c1)OCCO3)C2=O (stereo unspecified) | 12µM* | nt | -6 | nt | nt
Cc1nn(CCC(=O)NNC(=S)Nc2ccc(F)cc2)c(C)c1[N+](=O)[O-] | 8% | -5% | 8 | 44% | -1
COCCOC(=O)c1c(NC(=O)CN2c3ccccc3CC2C)sc(C(N)=O)c1C (stereo unspecified) | 9.2µM* | 6% | -2 | -12% | 0
COc1cc(C(=O)NNC(=O)c2nn(C)c(=O)c3ccccc23)cc(OC)c1OC | ? | nt | 0 | nt | nt
CCCc1n[nH]c(=S)n1Cc1ccco1 | -3% | 2% | -17 | 2% | 1
CCN1CNC(=S)N(CCc2ccccc2)C1 | ? | 13µM* | 6 | 8.9µM* | 2
COc1ccc(-c2nnn(CCC(=O)O)n2)cc1 | 2% | -57% | -2 | 2.2µM* | 5
COc1ccc(CCNC(=O)c2cc(-c3ccccc3OC)on2)cc1OC | 16µM* | -1% | -17 | 7% | 1
CCc1cccc(CC)c1N(COC)C(=O)Cn1cnc2ccccc21 | 12% | 15% | 0 | 10µM* | 3
CCCC1=NN(C(=O)Cc2ccc(OC)cc2)C(O)(C(F)(F)F)C1 (stereo unspecified) | 5% | ? | -12 | 13µM* | 0
CSCC[C@H](NC(=O)c1cccc(S(=O)(=O)N2CCCCCC2)c1)c1nc2ccccc2[nH]1 | 23µM* | nt | -6 | nt | nt
COc1ccc(N(Cc2cc3cc(C)ccc3[nH]c2=O)C(C)=O)cc1 | -11% | -5% | -1 | -18% | 3
CNC(=S)Nc1cccc(Cl)c1C | -8% | ? | -1 | 13µM* | 2
CCOC(=O)c1c(NC(=O)COC(=O)Cn2cnc3c2c(=O)n(C)c(=O)n3C)sc(C)c1CC | ? | nt | -20 | nt | nt
COc1ccc2oc(C(=O)Nc3nc4ccccc4[nH]3)c(C)c2c1 | ? | 2.8µM* | -8 | ? | -6
CN(CC(=O)Nc1cccc(F)c1)C(=O)c1cc([N+](=O)[O-])ccc1N1CCOCC1 | -6% | nt | -3 | nt | nt
NC(=S)N/N=C/c1ccc(-c2cccc([N+](=O)[O-])c2)o1 | -25% | 4.5µM* | -1 | 1µM* | -1
N#Cc1ccc(CN2CCC3(CC2)CCN(C(=O)c2csnn2)CC3)cc1 | nt | -9% | nt | -7% | 2
SMILES | ELG1 DNA repair | Gal4-VP16 FLuc | TSHR antag | RORgamma inh | Coupling enz
CC(C)c1c(C(=O)N/N=C/C=C/c2ccccc2)nnn1-c1nonc1N | -13% | 5.6µM* | -14 | 4.5µM* | nt
N#CCCN(CCC#N)S(=O)(=O)c1ccc(C(=O)Nc2nnc(C3=COCCO3)o2)cc1 | 3% | -4% | 2 | -26% | 1
Clc1ccc(CNCCC2=CCCCC2)cc1 | -15% | -1% | -17 | -5% | 0
Cc1ccc(Cc2cnc(N3C(=N)SC(C)C3=O)s2)cc1 (stereo unspecified) | ? | 3.2µM* | -25 | 5µM* | 0
CCc1ccccc1N(C(=O)c1snc(C(N)=O)c1N)C(C(=O)NCC1CCCO1)c1c[nH]c2ccccc12 (stereo unspecified) | -12% | -3% | -50 | ? | 0
Cc1ccc(N2CCN(C3=NC(=O)/C(=C\c4cn[nH]c4-c4ccccc4)S3)CC2)cc1 | 1.6µM* | -29% | -24 | -6% | 1
Cc1cccc(NC(=O)NNC(=O)c2c(Cl)c(C)nn2C)c1 | -6% | -15% | 8 | ? | 4
O=C1c2ccccc2NC(c2ccc(O)cc2)N1/N=C/c1ccc(O)cc1 (stereo unspecified) | ? | 24% | -6 | -16% | -5
Cn1c(=O)c2c(nc(NCCCO)n2Cc2cccc(Br)c2)n(C)c1=O | -14% | nt | -3 | 22%[0.365 µM] | 3
COc1cc(/C=C2/SC(=S)N(CCC(=O)Nc3ccc(C(=O)O)cc3)C2=O)cc(OC)c1OC | 3% | -4% | -8 | -26% | nt
COc1cccc(CNC(=O)Cn2ccc3cc(S(=O)(=O)N4CCC(C)CC4)ccc32)c1 | -10% | -4% | -3 | -5% | 2
O=C(Nc1nnc(C2=COCCO2)o1)c1ccc(S(=O)(=O)N2CCCCC2)cc1 | ? | 3.2µM* | -10 | 1.3µM* | 0
O=C(CP(=O)(c1ccccc1)c1ccccc1)N/N=C/c1cc(Br)cc(Br)c1O | -5% | 2.5µM* | 15 | 1.1µM* | 2
CCN(C(=O)COC(=O)c1nc(Cl)ccc1Cl)C1CCS(=O)(=O)C1 (stereo unspecified) | 6% | nt | 11 | nt | nt
Cn1c(SCC(=O)O)nnc1-c1ccc2ncccc2c1 | 9% | -2% | 3 | 0% | 2
COc1cccc(Nc2nc3ccc(OC)cc3s2)c1 | ? | ? | -13 | 11µM* | -6
Cc1cccc(C(=O)NCC(=O)N2CCN(S(=O)(=O)c3ccc4c(c3)OCCO4)CC2)c1 | -1% | nt | -8 | nt | nt
C=CCN=c1scc(-c2ccccc2)n1/N=C/c1ccccn1 | ? | 10µM* | -30 | 5µM* | 2
CC(C)CCn1c(COc2ccccc2)n[nH]c1=S | -15% | ? | -11 | 1.1µM* | 2
O=C(NC(=O)c1ccccc1O)c1ccc(C(F)(F)F)cc1 | ? | 8.9µM* | -27 | ? | 2
CCOc1c2c(nc3ccc(Cl)cc13)CCC2 | 4% | -24% | -6 | 11µM* | 1
NC(N)=NCC(O)CN(c1ccccc1)c1ccccc1 (stereo unspecified) | -24% | 8% | 17 | -6% | 0
O=C(Nc1nc2ccccc2[nH]1)c1cccc(S(=O)(=O)N2CCOCC2)c1 | -11% | ? | 2 | 8.9µM* | 0
COC(=O)c1[nH]c2ccc(C)cc2c1NC(=O)CN1CCN(Cc2ccccc2)CC1 | 8.2µM* | -2% | 5 | 8% | 1
CSCC[C@H](NC(=O)[C@H](CC(C)C)NC(=O)[C@@H]1CCCN1C(=O)[C@H](Cc1ccccc1)NC(=O)[C@H](Cc1ccccc1)NC(=O)[C@@H]1CCC(=O)N1)C(N)=O | nt | -7% | nt | -7% | -1
Cc1ccc(C)c(C(C)NC(=S)NCc2ccc(F)cc2)c1 (stereo unspecified) | ? | 1.4µM* | -30 | 5µM* | 0
CCOC(=O)c1c[nH]c(=S)n(-c2ccccc2)c1=O | 13% | nt | 3 | nt | nt
